Rows were chosen to be rich in hits. Some 7.4% of all compounds tested hit in one or more screens of this group.
ELG1 genotoxic: qHTS screen for small molecules that induce genotoxicity in human embryonic kidney (HEK293T) cells expressing luciferase-tagged ELG1; HEK293T ELG1-luciferase reporter, luminescence, 16 h; Potency, µM (highest dose often 46 µM), without a hit: top-dose activity change, positive = activation, actives largely listed as activators; 1.3% of 330,000 active; also: % of control where 0% means no effect; nearly all actives have a fitted effect of over 60% in size
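Screening used a luciferase reporter fused to human ELG1 in HEK293T cells. Luminescence was read on a CCD plate imager after 16 hr exposure and 30 min ONE-Glo incubation.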
KinaseGlo FLuc: Counterscreen for Luciferase (Kinase-Glo TM) Inhibition; Potency, µM (top dose mostly 38.3 µM), for the others: top-dose activity change, negative = inhibition, most hits filed as inhibitors; AID 1379, 2008; Luciferin 4-monooxygenase (Photuris pensylvanica), Q27757; Kinase-Glo luciferase, ATP luminescence, 8 min; 0.28% of 200,000 active; also: % is scaled to controls: 0 for no effect and ±100 for the full control effect; nearly all actives have a fitted effect of over 60% in size
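Light output from Kinase-Glo luciferase with luciferin and 10 uM ATP in 50 mM imidazole pH 7.2, KCl, MgCl2, Tween 20, BSA; compound pin-delivered, 8-min ambient incubation, then luminescence read.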
SMN2 splice up: qHTS Assay for Enhancers of SMN2 Splice Variant Expression | HEK293 SMN2-luciferase splicing reporter, luminescence, 30-36 h | 2.8% of 210,000 active | Potency, µM (doses to about 46.1 µM), without a hit: top-dose activity change, positive = activation, actives largely listed as activators; also: % of control where 0% means no effect; nearly all actives have a fitted effect of over 55% in size
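HEK293 cells carry an SMN2 minigene-luciferase reporter in which exon 7 inclusion puts luciferase in frame. Cells were seeded at 2000 cells/well, attached for 10-12 hours, then exposed to compounds for 30-36 hours at 37C before ONE-Glo luminescence.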
FLuc modulator: qHTS profiling assay for firefly luciferase inhibitor/activator using purifed enzyme and Km concentrations of substrates (counterscreen for miR-21 project). Luciferin 4-monooxygenase (Photinus pyralis), P08659. Potency, µM (highest dose often 57.5 µM), for the others: top-dose activity change, negative = inhibition, actives largely listed as inhibitors. purified FLuc, Km substrates, luminescence inhibition. 6.9% of 360,000 active. AID 588342, 2011;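 also: plate controls were vehicle for no effect and reference inhibitor for full effect; nearly all actives have a fitted effect of over 55% in size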
Target sequence (P08659 whole entry, looked up): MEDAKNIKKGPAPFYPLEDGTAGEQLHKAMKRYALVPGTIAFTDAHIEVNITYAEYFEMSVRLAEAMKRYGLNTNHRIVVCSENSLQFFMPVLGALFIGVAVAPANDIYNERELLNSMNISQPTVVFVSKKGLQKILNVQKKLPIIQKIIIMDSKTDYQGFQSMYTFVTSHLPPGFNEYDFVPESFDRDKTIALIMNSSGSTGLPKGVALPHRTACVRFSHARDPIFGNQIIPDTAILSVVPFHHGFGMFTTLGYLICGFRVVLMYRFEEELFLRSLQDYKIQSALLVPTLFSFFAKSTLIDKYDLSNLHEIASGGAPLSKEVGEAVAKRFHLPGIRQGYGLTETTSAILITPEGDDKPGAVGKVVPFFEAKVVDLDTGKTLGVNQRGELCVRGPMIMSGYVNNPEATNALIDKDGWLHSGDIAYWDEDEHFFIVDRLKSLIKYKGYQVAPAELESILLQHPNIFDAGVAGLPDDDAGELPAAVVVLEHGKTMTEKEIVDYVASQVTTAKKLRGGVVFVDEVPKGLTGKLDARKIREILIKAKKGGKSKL
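Biochemical qHTS of compounds, final roughly 60 µM downward over six points, against 10 nM purified firefly luciferase using Km concentrations of substrates (10 uM D-luciferin, 10 uM ATP) in Tris acetate pH 7.5 buffer; luminescence output.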
NPC1 prom act: qHTS Assay for NPC1 Promoter Activators; AID 485313, 2010; Huh7 NPC1 promoter luciferase reporter, 24 h; Potency, µM (top dose mostly 9.22 µM), inactives show at the highest dose activation, hits mostly activators; 2.4% of 320,000 active; also: % of control where 0% means no effect; nearly all actives have a fitted effect of over 60% in size
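Luciferase expression driven by the NPC1 promoter was measured in stably transfected Huh7 cells after a 24 h compound incubation, using a luciferase reagent and a luminescence read.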
Rab9 prom act: qHTS Assay for Rab9 Promoter Activators. Huh7 Rab9 promoter-luciferase reporter, luminescence, 24 h. Potency, µM (highest dose often 9.22 µM), for inactives: at the top dose activation, negative = inhibition, hits mostly activators. AID 485297, 2010. 2.8% of 320,000 active; also: % of control where 0% means no effect; nearly all actives have a fitted effect of over 60% in size
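Rab9 promoter-driven luciferase in stably transfected Huh7 cells; 1500 cells/well rested 2 h, exposed to compound in DMSO for 24 h at 37 °C, 5% CO2. Luminescence read 10 min after adding luciferase reagent at ambient temperature.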
An asterisk follows results filed as active; [ ] = another dose, or the depositor's remark. Calls follow the shape of the dose curve; as a rule, active = well fitted curve in the direction sought with a large enough effect; inconclusive = small, poorly fitted or top-dose-only effect, or another doubt; inactive = no such curve, though single readings can be large; an effect the other way counts as inactive or inconclusive. Potency is read from the fitted curve at half-maximal effect.

How did COC(=O)Cc1[nH]n(-c2ccccc2)c(=O)c1C=Nc1ccc(C)cc1 do in these assays?
ELG1 genotoxic: 2%; FLuc modulator: 9.5µM*; NPC1 prom act: 0%; Rab9 prom act: -3%

How did CC(=O)Nc1ccc2nc(NC(=O)c3ccco3)sc2c1 do in these assays?
ELG1 genotoxic: inconclusive; FLuc modulator: 11µM*; NPC1 prom act: 1.4µM*; Rab9 prom act: 2µM*

How did COC(=O)c1ccccc1S(=O)(=O)Oc1ccc(-c2ccc(C(=O)O)cc2)cc1 do in these assays?
ELG1 genotoxic: 3%; FLuc modulator: -14%; NPC1 prom act: 11%; Rab9 prom act: 6%

Results for COc1ccc(N2CCN(C(=O)COc3ccc4ccccc4c3)CC2)cc1 ?
ELG1 genotoxic: 0%; KinaseGlo FLuc: -2%; SMN2 splice up: 1%; FLuc modulator: -2%; NPC1 prom act: -3%; Rab9 prom act: -1%

How did CN(C)C(=O)n1nnnc1Cc1ccc(-c2ccccc2)cc1 do in these assays?
KinaseGlo FLuc: 3%[39.9 µM]

Results for O=C(CSc1ncc(S(=O)(=O)c2ccc(Cl)cc2)c(=O)[nH]1)Nc1ccc2c(c1)OCCO2 ?
SMN2 splice up: -1%; FLuc modulator: 12µM*

How did Cc1cccc(NC(=O)CSc2nc3ccccc3o2)c1 do in these assays?
ELG1 genotoxic: 1.5µM*; KinaseGlo FLuc: -2%; SMN2 splice up: inconclusive; FLuc modulator: inconclusive; NPC1 prom act: 1.4µM*; Rab9 prom act: 0.89µM*

What do the screens show for `COc1ccccc1Nc1nc(-c2cccnc2)cs1`?
ELG1 genotoxic: 10%; FLuc modulator: 13µM*; NPC1 prom act: inconclusive; Rab9 prom act: inconclusive

How did Clc1ccc(-n2ncc3c(NCc4ccccn4)ncnc32)cc1 do in these assays?
ELG1 genotoxic: -3%; KinaseGlo FLuc: -6%; SMN2 splice up: 5%; NPC1 prom act: inconclusive; Rab9 prom act: inconclusive

What do the screens show for `CCCN(CCC)CCNC(=O)Cn1ncc2c([nH]c3ccc(C)cc32)c1=O`?
FLuc modulator: 0%

How did O=C(Nc1ccc(CN2CCOCC2)cc1)c1ccccc1F do in these assays?
ELG1 genotoxic: inconclusive; KinaseGlo FLuc: -6%; SMN2 splice up: 11µM*; FLuc modulator: inconclusive; NPC1 prom act: 3.2µM*; Rab9 prom act: inconclusive

Results for O=C(O)c1cc(S(=O)(=O)Nc2ccc(O)cc2)ccc1Cl ?
KinaseGlo FLuc: -2%

Results for CSc1nc2ccc(NC(=O)c3ccc(=O)n(C)n3)cc2s1 ?
ELG1 genotoxic: 22%; KinaseGlo FLuc: -20%; SMN2 splice up: -17%; FLuc modulator: 17µM*; NPC1 prom act: 28%; Rab9 prom act: inconclusive

How did CN1CCN(C(=O)/C=C/c2ccc(Cl)c(Cl)c2)CC1 do in these assays?
ELG1 genotoxic: 16%; FLuc modulator: 1%; NPC1 prom act: 21%; Rab9 prom act: 21%

How did O=C(COc1ccc(Cl)cc1Cl)NCc1ccco1 do in these assays?
ELG1 genotoxic: inconclusive; KinaseGlo FLuc: -1%; SMN2 splice up: -8%; FLuc modulator: 24µM*; NPC1 prom act: 25%; Rab9 prom act: inconclusive

What do the screens show for `CCSc1ccc(-c2ccco2)nn1`?
ELG1 genotoxic: 10%; KinaseGlo FLuc: -19%; SMN2 splice up: 24%; FLuc modulator: inconclusive; NPC1 prom act: 22%; Rab9 prom act: 21%

Results for COc1cc(N=Nc2c(O)c3ccccc3[nH]c2=O)c(OC)cc1N=Nc1ccccc1 ?
ELG1 genotoxic: -4%; FLuc modulator: 15µM*; NPC1 prom act: 3%; Rab9 prom act: -1%

Results for CC(=O)Nc1nc(-c2ccc3c(c2)OCO3)cs1 ?
ELG1 genotoxic: 16%; FLuc modulator: 9.5µM*; NPC1 prom act: 3.5µM*; Rab9 prom act: 2.2µM*

What do the screens show for `COc1ccc2nc(NC(=S)NC(=O)c3ccco3)sc2c1`?
ELG1 genotoxic: inconclusive; KinaseGlo FLuc: -3%; SMN2 splice up: 7.9µM*; FLuc modulator: 0.67µM*; NPC1 prom act: 3.2µM*; Rab9 prom act: 1µM*

How did CC1=CC(=C2C(=O)c3ccccc3C2=O)C=C(C)N1C do in these assays?
ELG1 genotoxic: inconclusive; KinaseGlo FLuc: -7%; SMN2 splice up: 7%; FLuc modulator: 12µM*; NPC1 prom act: 2.5µM*; Rab9 prom act: 2.5µM*

How did Cc1ccccc1NC(=O)c1onc2c1CCCC2 do in these assays?
ELG1 genotoxic: inconclusive; KinaseGlo FLuc: inconclusive; SMN2 splice up: inconclusive; FLuc modulator: 6µM*; NPC1 prom act: 4.5µM*; Rab9 prom act: 2.5µM*

How did Brc1c(CSc2nc3ccccc3o2)nc2ncccn12 do in these assays?
ELG1 genotoxic: inconclusive; KinaseGlo FLuc: -1%; SMN2 splice up: 28%; FLuc modulator: 15µM*; NPC1 prom act: inconclusive; Rab9 prom act: inconclusive

Results for Cc1cc(NC(=O)n2ncc3c(C)cccc32)ccc1Br ?
FLuc modulator: -2%

Results for COc1ccccc1N=c1scc(-c2ccc(S(=O)(=O)N3CCCC3)cc2)n1C ?
SMN2 splice up: -29%; FLuc modulator: -8%

Results for COc1cc(OC)cc(C(=O)Nc2cccc3cccnc23)c1 ?
ELG1 genotoxic: -6%; FLuc modulator: inconclusive; NPC1 prom act: -5%; Rab9 prom act: -5%

What do the screens show for `CCc1nn2c(-c3ccco3)ccnc2c1-c1ccc(F)cc1`?
SMN2 splice up: -4%; FLuc modulator: 11µM*

How did Cc1cc(C(=O)OCC(=O)Nc2cc(Cl)ccc2C)c(C)o1 do in these assays?
ELG1 genotoxic: 4%; FLuc modulator: -1%; NPC1 prom act: 1%; Rab9 prom act: 3%

How did N#C/C(=C\Nc1ccccc1O)c1nc2ccccc2o1 do in these assays?
ELG1 genotoxic: -6%; KinaseGlo FLuc: -2%; SMN2 splice up: -10%[1.84 µM]; FLuc modulator: 19µM*; NPC1 prom act: -4%; Rab9 prom act: 0%

What do the screens show for `CCCSCCCNC(=O)c1ccc2nc(Cc3ccccc3)oc2c1`?
FLuc modulator: -17%

How did Cn1cc(/C=N/NC(=O)c2ccccc2O)c2ccccc21 do in these assays?
ELG1 genotoxic: 9%; FLuc modulator: 4.8µM*; NPC1 prom act: inconclusive; Rab9 prom act: 26%

From PubChem
